In PubChem BioAssay (Tox21):
Records with an inconclusive call do not appear. A structure can be active in one record and inactive in another. The source made the active and inactive calls. The call rests on the fitted dose curve; in most records, active means well fitted cell-killing curve with a large enough effect in the repeat runs; inconclusive means weak or mixed curves, or effect the other way; inactive means no such curve, though single readings can be large or run the other way.

test: qHTS assay to identify small molecule agonists of the farnesoid-X-receptor (FXR) signaling pathway - cell viability counter screen (AID 743218); conditions: FXR-bla HEK293T viability, CellTiter-Glo luminescence, 16 h; series mostly up to 62.6 µM; viability change, negative = cytotoxic: at the top concentration; further: nearly all actives have a fitted effect of over 45% in size
Source text: U.S. Tox21 Program National Center for Advancing Translational Sciences [NCATS] NIH Chemical Genomics Center [NCGC] U.S. Environmental Protection Agency [EPA] National Institutes of Environmental Health Sciences [NIEHS] National Toxicology Program [NTP] U.S. Food and Drug Administration [FDA] Tox21 Assay Overview: The farnesoid-X-receptor (FXR), a nuclear hormone receptor, is highly expressed in liver, intestine, kidney and adrenal cortex. Natural ligands of FXR are the bile acids (Cholic acid, Chenodeoxy cholic acid etc). FXR is an important regulator of diverse metabolic pathways, including the bile acid homeostasis, lipid and glucose metabolisms. FXR regulates the expression of target genes by binding either as a monomer or as a heterodimer with the retinoid X receptor (RXR). Numerous studies have reported that FXR exerts protective function during cholestasis, diabetes, liver regeneration, and cancer. To identify compounds that activate FXR signaling, GeneBLAzer FXR-UAS-bla HEK 293T cell line (Invitrogen, Carlsbad, CA) containing a beta-lactamase reporter gene under the control of a UAS response element was used to screen the Tox21 10K compound library. The cytotoxicity of the Tox21 compound library against the FXR-bla cell line was tested in parallel by measuring the cell viability using CellTiter-Glo assay in the same wells.
Tox21 Assay Protocol Summary: FXR-bla cells were dispensed at 5000 cells/5uL/well in 1536-well black wall/clear bottom plates using a Multidrop Combi (Thermo Fisher Scientific, Waltham, MA) dispenser. After the assay plates were incubated at 37 C and 5% CO2 for 5 h, 23 nL of compounds dissolved in DMSO, positive controls or DMSO only was transferred to the assay plate by a Pintool station (Kalypsys, San Diego, CA). The assay plates were incubated at 37C for 16 h. After 1 uL of LiveBLAzerTM B/G FRET substrate was added using a Bioraptr Flying Reagent Dispenser (FRD) workstation (Beckman Coulter, Indianapolis, IN), the plates were incubated at room temperature for 2 h, and fluorescence intensity was measured by an Envision plate reader (PerkinElmer, Shelton, CT). For cell viability readout that measures cytotoxicity, 4uL/well of CellTiter-Glo reagent was added into the assay plates using a Bioraptr FRD. After 30 min incubation at room temperature, the luminescence intensity in the plates was measured using a ViewLux plate reader (PerkinElmer).
On the % scale 0 is the no-effect control and ±100 the full control effect; potency means the concentration at half of the fitted maximal effect.

**Q.** Which “viability change, negative = cytotoxic” value does the source give for CCC1(CC)C(=O)N=C(O)NC1=O here?
**A.** -23.1% (inactive)

**Q.** Which “viability change, negative = cytotoxic” value does the source give for CNC(=O)CSP(=O)(OC)OC here?
**A.** -12.9% (inactive)

**Q.** For C=CC(=O)[O][Sn]([CH2]CCC)([CH2]CCC)[CH2]CCC, which Potency is on record?
**A.** 1.1 µM (active)

**Q.** For CCCC[N+]1(C)CCCC1 (tested in a mixture with another compound), which “viability change, negative = cytotoxic” value is on record?
**A.** 3.06% [at 81.1 µM] (inactive)

**Q.** With Oc1ccc(Cl)c(Cl)c1 as the molecule, how does the “viability change, negative = cytotoxic” value read?
**A.** -4.53% (inactive)

**Q.** With CC(C)Br as the molecule, how does the “viability change, negative = cytotoxic” value read?
**A.** 13.3% (inactive)

**Q.** Which Potency does the source give for N#Cc1sc2c(=O)c3ccccc3c(=O)c=2sc1C#N here?
**A.** 34.7 µM (active)

**Q.** With CC(=O)C(Cl)C(=O)N(C)C (stereo not given) as the molecule, how does the “viability change, negative = cytotoxic” value read?
**A.** -14% (inactive)

**Q.** With BrCC(Br)(Br)Br as the molecule, how does the “viability change, negative = cytotoxic” value read?
**A.** -15.2% [at 81.1 µM] (inactive)

**Q.** Which “viability change, negative = cytotoxic” value does the source give for CC(=O)[O-].CC(=O)[O-].[Co+2] here?
**A.** 20.6% (inactive)

**Q.** Which “viability change, negative = cytotoxic” value does the source give for CCn1cc[n+](C)c1 (tested in a mixture with another compound) here?
**A.** -10.9% (inactive)

**Q.** Which “viability change, negative = cytotoxic” value does the source give for COc1ccc(Cc2nccc3cc(OC)c(OC)cc23)cc1OC here?
**A.** 10.3% (inactive)

**Q.** For CC[N+]1(CC)CCC(OC(=O)C(O)(c2ccccc2)c2ccccc2)C1 (stereo not given), which “viability change, negative = cytotoxic” value is on record?
**A.** -4.25% (inactive)

**Q.** Which “viability change, negative = cytotoxic” value does the source give for COP(=S)(OC)Oc1nc(Cl)c(Cl)cc1Cl here?
**A.** 28.3% (inactive)

**Q.** Which “viability change, negative = cytotoxic” value does the source give for C#CCC1=C(C)C(OC(=O)C2C(C=C(C)C)C2(C)C)CC1=O (stereo not given) here?
**A.** 42% (inactive)

**Q.** Which “viability change, negative = cytotoxic” value does the source give for CCCCON=O here?
**A.** -5.27% [at 81.1 µM] (inactive)

**Q.** With c1ccc(N=NNc2ccccc2)cc1 as the molecule, how does the “viability change, negative = cytotoxic” value read?
**A.** -22.2% [at 81.1 µM] (inactive)

**Q.** With O=S1OCC2C(CO1)C1(Cl)C(Cl)=C(Cl)C2(Cl)C1(Cl)Cl (stereo not given) as the molecule, how does the Potency read?
**A.** 38.9 µM (active)

**Q.** Which “viability change, negative = cytotoxic” value does the source give for CC(Cl)CCl (stereo not given) here?
**A.** -1.39% (inactive)

**Q.** For CCCCCCCCCCCCCCn1cc[n+](C)c1, which Potency is on record?
**A.** 21.9 µM (active) and inactive

**Q.** For CCCCCON=O, which “viability change, negative = cytotoxic” value is on record?
**A.** -25.5% [at 81.1 µM] (inactive)

**Q.** With ClC1=C(Cl)[C@]2(Cl)[C@@H]3[C@H]4C[C@H]([C@@H]5O[C@H]45)[C@@H]3[C@@]1(Cl)C2(Cl)Cl as the molecule, how does the “viability change, negative = cytotoxic” value read?
**A.** 2.88% (inactive)

**Q.** For CC(=O)[O-].CC(=O)[O-].O.O.[Zn+2], which “viability change, negative = cytotoxic” value is on record?
**A.** -0.318% (inactive)

**Q.** For CC(C)[C@@H](Nc1ccc(C(F)(F)F)cc1Cl)C(=O)OC(C#N)c1cccc(Oc2ccccc2)c1 (stereo not given in full), which “viability change, negative = cytotoxic” value is on record?
**A.** -3.02% (inactive)

**Q.** Which “viability change, negative = cytotoxic” value does the source give for O=P(Cl)(Cl)Cl here?
**A.** 1.59% [at 81.1 µM] (inactive)

**Q.** With CN(C)CCc1c[nH]c2ccccc12 as the molecule, how does the “viability change, negative = cytotoxic” value read?
**A.** -2.59% [at 81.1 µM] (inactive)

**Q.** Which “viability change, negative = cytotoxic” value does the source give for ClCBr here?
**A.** -10.8% [at 81.1 µM] (inactive)

**Q.** Which “viability change, negative = cytotoxic” value does the source give for CN(C)c1ccc(N)cc1 here?
**A.** 1.3% (inactive)

**Q.** For O=NN(CCO)CCO, which “viability change, negative = cytotoxic” value is on record?
**A.** -9.63% (inactive)

**Q.** With CCCCCCC[CH2][Sn]([Cl])([Cl])[CH2]CCCCCCC as the molecule, how does the Potency read?
**A.** 11 µM (active)

**Q.** Which “viability change, negative = cytotoxic” value does the source give for CCNS(=O)(=O)C(F)(F)C(F)(F)C(F)(F)C(F)(F)C(F)(F)C(F)(F)C(F)(F)C(F)(F)F here?
**A.** -21.5% (inactive)

**Q.** With COc1c2c(cc3c1OCO3)CCN(C)C2 as the molecule, how does the “viability change, negative = cytotoxic” value read?
**A.** -0.75% (inactive)

**Q.** With [O]=[Cr][O][Cr]=[O] as the molecule, how does the “viability change, negative = cytotoxic” value read?
**A.** 0.143% [at 81.1 µM] (inactive)

**Q.** Which “viability change, negative = cytotoxic” value does the source give for BrCCCBr here?
**A.** -3.68% [at 81.1 µM] (inactive)

**Q.** Which Potency does the source give for O=[N+]([O-])c1cc(C(F)(F)F)c(Cl)c([N+](=O)[O-])c1Nc1ncc(C(F)(F)F)cc1Cl here?
**A.** 15.5 µM (active)

**Q.** Which Potency does the source give for CC(O)C(=O)[O][Hg][c]1ccccc1 (stereo not given) here?
**A.** 1.23 µM (active)

**Q.** With COP(=O)(OC)O/C(=C\Cl)c1cc(Cl)c(Cl)cc1Cl as the molecule, how does the “viability change, negative = cytotoxic” value read?
**A.** -4.75% (inactive)

**Q.** With C=CCOC(=O)c1ccccc1N as the molecule, how does the “viability change, negative = cytotoxic” value read?
**A.** 3.31% [at 81.1 µM] (inactive)

**Q.** For COC(=O)c1ccccc1S(=O)(=O)NC(=O)Nc1nc(C)nc(OC)n1, which “viability change, negative = cytotoxic” value is on record?
**A.** -9.48% (inactive)

**Q.** Which “viability change, negative = cytotoxic” value does the source give for C[C@H]1[C@H](c2ccc(Cl)cc2)SC(=O)N1C(=O)NC1CCCCC1 here?
**A.** -0.669% (inactive)
